In all, about 320,000 compounds went through this assay and about 2,100 (0.66%) were called active. Not shown: some 53% with an inconclusive outcome. Calls come from the whole dose curve; as a rule, active = well fitted inhibition curve with a large enough effect in the signal ratio, with a control signal flat (not every such curve was filed as active); inconclusive = small, poorly fitted or top-dose-only effect, or effect the other way, or a change in a side signal; inactive = flat fitted curve, though single readings scatter; the % refers to the signal ratio. The full list was thinned out, with actives kept by preference.
Potency is the fitted concentration of half-maximal effect.

The experiment in a line: qHTS Assay for Lipid Storage Modulators in Drosophila S3 Cells.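 For cell number change: cells counted by Cell Tracker Red CMTPX staining in the red channel.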 For lipid storage change, negative = inhibition: % is set by controls: 0 for no effect and ±100 for the full control effect. The note with it: BODIPY lipid droplet fluorescence, 18-24 h, cells fed with added oleic acid; cell number change: measured here: cell count max response; series mostly up to 46.1 µM; lipid storage change, negative = inhibition: at the top concentration. The essentials: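 Drosophila S3 cells got compounds at several concentrations plus oleic acid (400 uM solution). Laser-scanning cytometry with 488 nm excitation read lipid droplets at 500-530 nm and cells at 575-640 nm. Percent activity was relative to 20 uM Triacsin C.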
For `CCn1ccnc1CN1CCC(n2nccc2NC(=O)CCc2ccccc2)CC1`, the “lipid storage change, negative = inhibition” value is -5.74% (inactive) and the cell number change came to -1.05%. Consider `COc1cc(/C=C2\SC(=S)N(CCC(=O)Nc3cccc(O)c3)C2=O)cc(OC)c1OC`, for which the Potency is 3.66 µM (active) and the cell number change was determined as 10.2%. As to `CCC(C(=O)Nc1cccnc1)n1c(=O)[nH]c2ccccc2c1=O` (stereo not given), the Potency is 18.4 µM (active) and the cell number change is -16%. Consider `COCCCNc1nnc(Cc2ccccc2)c2ccccc12`, for which the “lipid storage change, negative = inhibition” value was 4.29% (inactive) and the cell number change came out at -6.27%. For `COc1ccc(CCNC(=O)Cn2cnc3c(nnn3Cc3ccc(C)cc3)c2=O)cc1OC`, in that order: 5.48% (inactive) and -15.1%. Regarding `Cc1ccc(CNC(=O)c2ccc(N3CCC4(CC3)CC(c3cccc(Br)c3)=NO4)c(NC(=O)c3ccco3)c2)cc1`, the “lipid storage change, negative = inhibition” value is -0.741% (inactive) and the cell number change was -15.2%. Consider `CC1CCCCC1NC(=O)c1ccc(S(=O)(=O)NCC2CCCO2)cc1` (stereo not given), for which the “lipid storage change, negative = inhibition” value was -16% (inactive) and the cell number change amounted to 3.19%. For the molecule `Cc1ccc(NC(=O)CSc2ccccc2NC(=O)c2ccccc2)cc1Cl`, the Potency was 20.6 µM (active) and the cell number change was -20%. Regarding `CC12CCC(c3c(C(=O)N4CCOCC4)nn(-c4ccccc4)c31)C2(C)C` (stereo not given), the “lipid storage change, negative = inhibition” value is 10.8% (inactive) and the cell number change was 15.9%. `COC(=O)C(Cc1ccccc1)NC(=O)CNC(=O)c1sc2ccccc2c1Cl` (stereo not given): the Potency is 1.84 µM (active) and the cell number change was found to be -4.58%. For `Cc1ccc2nsnc2c1NC(=O)c1cccc([N+](=O)[O-])c1`, the “lipid storage change, negative = inhibition” value was 19.5% (inactive) and the cell number change amounted to 3.04%. For the molecule `COc1ccc(-c2[nH]ncc2CN(C)C(C)c2cccs2)c(F)c1` (stereo not given), the “lipid storage change, negative = inhibition” value is 2.81% (inactive) and the cell number change turned out to be 8.77%. Consider `O=C(c1ccccc1)N1CCN(C2CCCCC2)CC1`, for which the “lipid storage change, negative = inhibition” value was 2.03% (inactive) and the cell number change is 7.93%. Regarding `Cc1cc(=O)n2nc(N3CCC(C(=O)N4CCN(c5ccccc5)CC4)CC3)sc2n1`, the “lipid storage change, negative = inhibition” value was -24.2% (inactive). Consider `Cc1ccc(S(=O)(=O)CC2CSc3nc(N)cc(=O)n32)cc1` (stereo not given), for which the “lipid storage change, negative = inhibition” value was -8.79% (inactive) and the cell number change was 2.18%. On to `COC(=O)[C@H]1C2CCC(C(=O)OC)(CC2)[C@H]1C(=O)OC`, for which the Potency is 1.3 µM (active) and the cell number change was determined as -5.5%. As for `O=C(c1cc(-c2ccc(O)cc2)on1)N1CCN(c2ccc(F)cc2)CC1`, the “lipid storage change, negative = inhibition” value is 5.87% (inactive) and the cell number change was -16.1%. `COc1ccc(CSc2nnc(C)s2)cc1F`: the “lipid storage change, negative = inhibition” value was 3.56% (inactive) and the cell number change was 9.99%. Take `COc1ccc(CCNC(=O)CCCOc2cccc(C)c2C)cc1OC`: the Potency is 6.51 µM (active) and the cell number change is -23.6%. With `Cc1c(C(=O)NCCO)sc2nc3n(c(=O)c12)CCC3`, the “lipid storage change, negative = inhibition” value was -0.957% (inactive) and the cell number change is 20%. With `Cc1ccc2c(CN3CC(C)CC(C)C3)cc(=O)oc2c1` (stereo not given), the Potency was 1.16 µM (active) and the cell number change worked out at 4.5%. `COc1cccc(NS(=O)(=O)CC23CCC(CC2=O)C3(C)C)c1` (stereo not given): the Potency was 3.66 µM (active) and the cell number change amounted to -15%. Turning to `Cc1ccccc1S(=O)(=O)Cc1ccc(C(=O)NC2CCCCC2C)o1` (stereo not given), the molecule was called inactive. Consider `O=C(NCC1CC1)c1ccc2c(c1)S(=O)(=O)c1cc(Cl)ccc1C2=O`, for which the “lipid storage change, negative = inhibition” value is 5.36% (inactive) and the cell number change was determined as 7%. `CC(=O)c1cn(CC(=O)NCC2CCCO2)c2ccccc12` (stereo not given): the molecule was classed as inactive and the cell number change stood at 3.78%. As for `Clc1ccc(CNC2CCCC2)cc1`, the Potency is 20.6 µM (active) and the cell number change is -30.8%. For the molecule `COc1cc2c(cc1OC)C(c1ccc([N+](=O)[O-])cc1)NC(=O)C2` (stereo not given), the Potency was 6.51 µM (active) and the cell number change was -4.67%. Take `CN1/C(=C/c2cccc[n+]2CCO)Sc2ccccc21`: the “lipid storage change, negative = inhibition” value is -13.9% (inactive) and the cell number change came out at 0.676%. As to `COc1ccc(NC(=S)NNC(=O)CNc2ccc(Cl)cc2)cc1`, the “lipid storage change, negative = inhibition” value is 18% (inactive). In the case of `COc1ccc(C(=O)COC(=O)C(CCSC)NC(=O)COc2ccccc2)cc1` (stereo not given), the “lipid storage change, negative = inhibition” value was 7.97% (inactive) and the cell number change was found to be -12.5%.

For the molecule `CC(C)Oc1cccc(C(=O)N2CCCC2)c1`, the result was inactive and the cell number change was 0.879%. Turning to `CSc1nc(-c2ccccc2)nc(C(Cl)Cl)n1`, the Potency is 8.2 µM (active) and the cell number change was found to be -22.1%. As for `CCn1c(CNc2ccc(C)cc2)nnc1SCC(=O)NCc1ccccc1`, the outcome was inactive and the cell number change amounted to -12.4%.

For the molecule `CCC1=Nc2ccccc2-c2nnc(SC)nc2O1`, the result was inactive. For the molecule `CCOC(=O)c1c(S(=O)(=O)NCC(=O)Nc2ccc(OC)cc2)c(C)n(C)c1C`, the call was inactive.

Take `CCCCN(C(=O)C1CC(=O)N(Cc2ccc(C)cc2)C1)c1c(N)n(CCCC)c(=O)[nH]c1=O` (stereo not given): the call was inactive and the cell number change worked out at 2.26%. Regarding `C=CCSc1nc(C)cc2c1C(=O)OC2`, the “lipid storage change, negative = inhibition” value is -1.91% (inactive) and the cell number change was determined as -10%. On to `O=C(Nc1ccc(Cl)c([N+](=O)[O-])c1)c1ccco1`, for which the call was inactive and the cell number change was -24.9%.

As for `Cc1cc(C)c(C)c(S(=O)(=O)N2CCC(C(=O)N3CC(C)CC(C)C3)CC2)c1C` (stereo not given), the molecule was classed as inactive and the cell number change turned out to be -11.8%. Consider `O=C(Cc1ccc(F)cc1)NCCc1ccc(F)cc1`, for which the “lipid storage change, negative = inhibition” value was 0.497% (inactive) and the cell number change was found to be -3.73%.

With `CCc1ccccc1NC(=O)CSc1nnc(Cn2cnc3ccccc32)o1`, the “lipid storage change, negative = inhibition” value was -1.44% (inactive) and the cell number change was found to be -13.9%. In the case of `CC(=O)Nc1sc(NC(=O)c2ccc([N+](=O)[O-])cc2)nc1-c1cccs1`, the “lipid storage change, negative = inhibition” value was -6.26% (inactive) and the cell number change came to 7.62%. For the molecule `CCC(C)Nc1nc2c(C)cccn2c(=O)c1C=Nc1ccc(OC)cc1` (stereo not given), the “lipid storage change, negative = inhibition” value is 22.7% (inactive). As to `N=c1c(S(=O)(=O)c2ccc(Cl)cc2)cc2c(=O)n3ccccc3nc2n1C1CCCC1`, the Potency is 13 µM (active). On to `COc1cc(OC)cc(C(=O)NCC(=O)OCC(=O)NC(C)(C)C)c1`, for which the outcome was inactive and the cell number change was 16.7%.

Consider `Cc1cccc(CN2CCC(C(=O)Nc3cccc(-c4cccc(F)c4)c3)CC2)n1`, for which the “lipid storage change, negative = inhibition” value was -11.7% (inactive). Turning to `COc1cn(-c2ccccc2)nc1C(=O)OCC(=O)Nc1ccc(C)c(C)c1`, the “lipid storage change, negative = inhibition” value was 8.1% (inactive) and the cell number change was -22.3%. For `COc1ccc(NC(=O)C2CCCN2S(=O)(=O)c2ccc(F)cc2)cc1` (stereo not given), in that order: -17.7% [at 9.22 µM] (inactive) and -1.12%. For `CC1=CC(C)C2C(=O)N(CCC[N+](C)(C)C)C(=O)C2C1` (stereo not given) the same measures were -2.26% (inactive) and 2.72%. In the case of `CCN1C(=O)[C@H]2[C@@H](c3ccc(C)cc3)N3C(=O)N(c4ccc(C(F)(F)F)cc4)C(=O)[C@@]3(CC)[C@H]2C1=O`, the “lipid storage change, negative = inhibition” value is -0.378% (inactive) and the cell number change was -7.19%. In the case of `CC(C)CN(C(=O)C1CCCC1)C1CCS(=O)(=O)C1` (stereo not given), the “lipid storage change, negative = inhibition” value was -4.14% (inactive) and the cell number change turned out to be -27.9%.

With `Cc1ccc(NC2OC(CO)C(O)C2O)cc1[N+](=O)[O-]` (stereo not given), the “lipid storage change, negative = inhibition” value is -8.08% (inactive) and the cell number change was -2.09%. On to `CCCCCCCCCCCCS[C@H]1CS(=O)(=O)C[C@@H]1O`, for which the “lipid storage change, negative = inhibition” value is -11.5% (inactive) and the cell number change is -8.76%. As for `CN(C(=O)/C=C/c1ccc([N+](=O)[O-])s1)c1ccccc1`, the “lipid storage change, negative = inhibition” value was -2.6% (inactive) and the cell number change stood at 5.5%. For `CN(C(=O)c1ccc(F)c(S(=O)(=O)N2CCOCC2)c1)C1CCCCC1` the same measures were 24.8% (inactive) and 0.139%. Turning to `O=C(CCc1nc2ccccc2c(=O)[nH]1)OCc1cccc(C(F)(F)F)c1`, the “lipid storage change, negative = inhibition” value was -1.93% (inactive) and the cell number change was -19.1%.

As for `COc1ccc(-n2c(=O)c(CCC(=O)N3CCN(c4ccccc4O)CC3)nc3ccccc32)cc1`, the “lipid storage change, negative = inhibition” value is -27.2% (inactive) and the cell number change was -25.6%. As to `COc1ccc(N(CC(=O)Nc2ccc(C)c(C)c2)S(=O)(=O)c2c(C)n[nH]c2C)cc1`, the “lipid storage change, negative = inhibition” value was 28.1% (inactive) and the cell number change turned out to be 4.08%. As for `CCOC(=O)/C(N=O)=C(\O)C1CCN(C(=O)OCC)CC1`, the “lipid storage change, negative = inhibition” value was -5.07% (inactive) and the cell number change is 1.9%.

Values taken from PubChem BioAssay AID2685 (National Center for Advancing Translational Sciences (NCATS), 2010).
